Laboratory results reported in PubChem BioAssay AID652192 (Johns Hopkins Ion Channel Center, 2013).
Measured potencies and affinities stand elsewhere. Active and inactive are the calls of the source.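 Rule for the calls: active = peak inhibition of the KCNQ2 potassium channel over 30% at some tested dose, with a fitted dose response curve; inactive = no inhibition at any dose, or no curve fitted.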

The molecules below were run against Potassium voltage-gated channel subfamily KQT member 2 (Rattus norvegicus) (UniProt O88943) (assay: KCNQ2 channel inhibition, SAR follow-up, selectivity assay for TASK1 inhibitor project, cell-based, FluxOR thallium flux, concentration-response (AID 652192)). Settings: KCNQ2 cell line, FluxOR thallium flux fluorescence; series mostly up to 30 µM.
Potassium voltage-gated channel subfamily KQT member 2 (Rattus norvegicus), sequence (O88943 whole entry, looked up): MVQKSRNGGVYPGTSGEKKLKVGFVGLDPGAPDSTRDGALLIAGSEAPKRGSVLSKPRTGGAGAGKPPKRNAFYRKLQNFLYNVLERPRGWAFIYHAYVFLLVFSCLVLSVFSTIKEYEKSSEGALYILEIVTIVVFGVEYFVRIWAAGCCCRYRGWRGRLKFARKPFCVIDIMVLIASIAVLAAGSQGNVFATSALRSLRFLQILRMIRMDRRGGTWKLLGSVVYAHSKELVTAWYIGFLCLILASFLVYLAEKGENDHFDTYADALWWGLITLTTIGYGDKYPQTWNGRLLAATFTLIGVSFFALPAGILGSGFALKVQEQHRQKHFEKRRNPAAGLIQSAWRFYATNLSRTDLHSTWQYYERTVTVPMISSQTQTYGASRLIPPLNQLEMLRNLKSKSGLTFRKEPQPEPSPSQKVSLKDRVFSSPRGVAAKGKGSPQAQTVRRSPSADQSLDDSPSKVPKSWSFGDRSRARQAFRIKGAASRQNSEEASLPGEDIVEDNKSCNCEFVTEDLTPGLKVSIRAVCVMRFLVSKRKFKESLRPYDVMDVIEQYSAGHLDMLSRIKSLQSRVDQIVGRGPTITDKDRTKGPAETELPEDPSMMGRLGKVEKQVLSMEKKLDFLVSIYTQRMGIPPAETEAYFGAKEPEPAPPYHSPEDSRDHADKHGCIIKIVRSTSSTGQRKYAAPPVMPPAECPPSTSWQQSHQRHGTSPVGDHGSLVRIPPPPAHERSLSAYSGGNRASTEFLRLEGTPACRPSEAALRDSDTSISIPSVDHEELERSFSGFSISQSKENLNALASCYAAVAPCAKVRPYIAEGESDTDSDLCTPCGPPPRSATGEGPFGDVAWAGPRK

outcome, inactive:
CCOc1ccccc1NC(=O)c1cccc(NC(=O)c2ccccc2C)c1, Cc1cccc(C(=O)Nc2cccc(NC(=O)c3ccccc3)c2)c1, CC(C)c1ccccc1C(=O)Nc1cccc(NC(=O)c2ccccc2OC(F)(F)F)c1, O=C(Nc1cccc(NC(=O)c2ccncc2)c1)c1ccccc1, CCOc1ccccc1NC(=O)c1cccc(NC(=O)C2CCCO2)c1 (configuration not stated), CCOc1ccccc1NC(=O)c1cccc(NC(=O)c2ccccc2Cl)c1, CCOc1ccccc1NC(=O)c1cccc(NC(=O)c2ccccc2)c1, O=C(Nc1cccc(NC(=O)c2cccc(Cl)c2)c1)c1ccccc1, COc1ccccc1C(=O)Nc1cccc(NC(=O)c2cccc3ccccc23)c1, COc1ccccc1C(=O)Nc1cccc(NC(=O)c2ccccc2C)c1, CCOc1ccccc1NC(=O)c1cccc(NC(=O)c2ccccc2OC(F)(F)F)c1, CCOc1ccccc1C(=O)Nc1cccc(NC(=O)c2ccccc2C(F)(F)F)c1, COc1ccccc1C(=O)Nc1cccc(NC(=O)c2ccccc2C(C)C)c1, CCOc1cccc(NC(=O)c2cccc(NC(=O)C3CCCC3)c2)c1, CCOc1ccccc1NC(=O)c1cccc(NC(=O)C2CCCCC2)c1, Cc1cccc(C(=O)Nc2cccc(NC(=O)c3ccccc3Cl)c2)c1, O=C(Nc1cccc(NC(=O)c2cccc(C(F)(F)F)c2)c1)c1ccccc1, O=C(Nc1cccc(NC(=O)c2ccc(Cl)cc2)c1)c1ccccc1, CN(C)c1ccc(C(=O)Nc2cccc(NC(=O)c3ccccc3)c2)cc1, O=C(Nc1cccc(NC(=O)c2ccccc2)c1)c1ccccc1, CCOc1ccccc1NC(=O)c1cccc(NC(=O)c2cccc(C)c2)c1, CCOc1ccccc1NC(=O)c1cccc(NC(=O)c2ccc(C)cc2)c1, COc1ccccc1C(=O)Nc1cccc(NC(=O)c2cccc(C)c2)c1, CCOc1ccccc1NC(=O)c1cccc(NC(=O)CC2CCCC2)c1, COc1ccccc1C(=O)Nc1cccc(NC(=O)c2ccccc2OC)c1, Cc1cccc(C(=O)Nc2cccc(NC(=O)c3ccc(Cl)cc3)c2)c1, Cc1cccc(C(=O)Nc2cccc(NC(=O)c3ccc(C(C)(C)C)cc3)c2)c1, COc1ccccc1NC(=O)c1cccc(NC(=O)c2ccccc2C(F)(F)F)c1, CCOc1ccccc1NC(=O)c1cccc(NC(=O)C2CCCC2)c1, Cc1cccc(C(=O)Nc2cccc(NC(=O)c3ccco3)c2)c1, O=C(Nc1cccc(NC(=O)c2ccco2)c1)c1ccccc1, COc1ccccc1NC(=O)c1cccc(NC(=O)C2CCCC2)c1
